Four compounds from ChEMBL document CHEMBL2218924, “A broad activity screen in support of a chemogenomic map for kinase signalling research and drug discovery” (Biochem J, 2013) can be followed below.

In assay [1] the target is T1, Myotonin-protein kinase (Homo sapiens) (UniProt Q09013).
T1 sequence (whole entry): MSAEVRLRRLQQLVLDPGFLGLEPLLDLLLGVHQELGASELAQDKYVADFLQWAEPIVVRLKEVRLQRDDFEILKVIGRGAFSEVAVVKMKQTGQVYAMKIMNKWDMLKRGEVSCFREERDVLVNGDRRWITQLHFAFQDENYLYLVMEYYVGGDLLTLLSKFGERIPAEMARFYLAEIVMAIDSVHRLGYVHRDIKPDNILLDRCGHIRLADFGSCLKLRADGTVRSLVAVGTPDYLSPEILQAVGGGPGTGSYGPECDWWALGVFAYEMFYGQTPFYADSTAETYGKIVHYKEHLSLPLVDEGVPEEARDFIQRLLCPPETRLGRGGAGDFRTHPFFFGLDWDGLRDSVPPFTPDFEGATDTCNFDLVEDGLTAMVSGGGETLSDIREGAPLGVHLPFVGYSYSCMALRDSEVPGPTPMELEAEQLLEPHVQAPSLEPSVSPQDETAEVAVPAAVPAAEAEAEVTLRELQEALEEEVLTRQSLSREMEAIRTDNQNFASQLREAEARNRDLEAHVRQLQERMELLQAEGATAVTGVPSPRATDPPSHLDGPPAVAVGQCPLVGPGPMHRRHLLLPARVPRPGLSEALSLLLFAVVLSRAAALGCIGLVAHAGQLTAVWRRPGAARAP
The note with it: at 1 µM.

In assay [2] the target is T1, Myotonin-protein kinase (Homo sapiens). The note with it: at 10 µM.
The target of assay [3] is T2, Serine/threonine-protein kinase 17A (Homo sapiens) (UniProt Q9UEE5).
T2 sequence (whole entry): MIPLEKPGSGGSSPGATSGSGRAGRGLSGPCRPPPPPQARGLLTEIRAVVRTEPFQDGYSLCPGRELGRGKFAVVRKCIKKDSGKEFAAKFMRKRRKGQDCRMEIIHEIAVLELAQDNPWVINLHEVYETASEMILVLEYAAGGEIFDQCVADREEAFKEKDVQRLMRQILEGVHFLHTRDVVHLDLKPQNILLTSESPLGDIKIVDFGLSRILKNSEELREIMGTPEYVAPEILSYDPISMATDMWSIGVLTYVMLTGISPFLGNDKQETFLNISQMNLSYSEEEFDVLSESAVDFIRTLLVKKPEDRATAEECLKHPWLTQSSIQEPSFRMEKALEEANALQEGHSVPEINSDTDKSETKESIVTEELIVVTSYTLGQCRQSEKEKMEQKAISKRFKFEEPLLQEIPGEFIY
The note with it: at 10 µM.

In assay [4] the target is T3, Dual specificity tyrosine-phosphorylation-regulated kinase 2 (Homo sapiens) (UniProt Q92630).
T3 sequence (whole entry): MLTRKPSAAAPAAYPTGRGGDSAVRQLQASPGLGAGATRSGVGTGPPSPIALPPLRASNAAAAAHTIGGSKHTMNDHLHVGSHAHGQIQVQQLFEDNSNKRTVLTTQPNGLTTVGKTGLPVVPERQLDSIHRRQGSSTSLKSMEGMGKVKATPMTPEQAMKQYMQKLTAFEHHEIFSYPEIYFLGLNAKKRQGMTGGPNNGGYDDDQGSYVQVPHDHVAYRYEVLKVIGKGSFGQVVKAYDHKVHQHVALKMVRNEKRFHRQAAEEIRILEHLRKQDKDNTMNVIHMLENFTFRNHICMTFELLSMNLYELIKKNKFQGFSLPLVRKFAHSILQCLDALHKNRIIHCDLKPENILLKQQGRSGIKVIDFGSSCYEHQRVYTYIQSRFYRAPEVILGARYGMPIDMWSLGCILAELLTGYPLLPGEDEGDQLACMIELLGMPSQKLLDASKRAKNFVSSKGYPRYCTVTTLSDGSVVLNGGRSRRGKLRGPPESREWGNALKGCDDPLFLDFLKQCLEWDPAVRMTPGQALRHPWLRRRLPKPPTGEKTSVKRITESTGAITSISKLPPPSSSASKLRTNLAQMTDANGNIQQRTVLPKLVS
The note with it: at 1 µM.

Assay [5] has as its target T3, Dual specificity tyrosine-phosphorylation-regulated kinase 2 (Homo sapiens). The note with it: at 10 µM.
In assay [6] the target is Epidermal growth factor receptor (Homo sapiens) (UniProt P00533). The note with it: at 10 µM.
Chain of Epidermal growth factor receptor (Homo sapiens) (P00533 whole entry): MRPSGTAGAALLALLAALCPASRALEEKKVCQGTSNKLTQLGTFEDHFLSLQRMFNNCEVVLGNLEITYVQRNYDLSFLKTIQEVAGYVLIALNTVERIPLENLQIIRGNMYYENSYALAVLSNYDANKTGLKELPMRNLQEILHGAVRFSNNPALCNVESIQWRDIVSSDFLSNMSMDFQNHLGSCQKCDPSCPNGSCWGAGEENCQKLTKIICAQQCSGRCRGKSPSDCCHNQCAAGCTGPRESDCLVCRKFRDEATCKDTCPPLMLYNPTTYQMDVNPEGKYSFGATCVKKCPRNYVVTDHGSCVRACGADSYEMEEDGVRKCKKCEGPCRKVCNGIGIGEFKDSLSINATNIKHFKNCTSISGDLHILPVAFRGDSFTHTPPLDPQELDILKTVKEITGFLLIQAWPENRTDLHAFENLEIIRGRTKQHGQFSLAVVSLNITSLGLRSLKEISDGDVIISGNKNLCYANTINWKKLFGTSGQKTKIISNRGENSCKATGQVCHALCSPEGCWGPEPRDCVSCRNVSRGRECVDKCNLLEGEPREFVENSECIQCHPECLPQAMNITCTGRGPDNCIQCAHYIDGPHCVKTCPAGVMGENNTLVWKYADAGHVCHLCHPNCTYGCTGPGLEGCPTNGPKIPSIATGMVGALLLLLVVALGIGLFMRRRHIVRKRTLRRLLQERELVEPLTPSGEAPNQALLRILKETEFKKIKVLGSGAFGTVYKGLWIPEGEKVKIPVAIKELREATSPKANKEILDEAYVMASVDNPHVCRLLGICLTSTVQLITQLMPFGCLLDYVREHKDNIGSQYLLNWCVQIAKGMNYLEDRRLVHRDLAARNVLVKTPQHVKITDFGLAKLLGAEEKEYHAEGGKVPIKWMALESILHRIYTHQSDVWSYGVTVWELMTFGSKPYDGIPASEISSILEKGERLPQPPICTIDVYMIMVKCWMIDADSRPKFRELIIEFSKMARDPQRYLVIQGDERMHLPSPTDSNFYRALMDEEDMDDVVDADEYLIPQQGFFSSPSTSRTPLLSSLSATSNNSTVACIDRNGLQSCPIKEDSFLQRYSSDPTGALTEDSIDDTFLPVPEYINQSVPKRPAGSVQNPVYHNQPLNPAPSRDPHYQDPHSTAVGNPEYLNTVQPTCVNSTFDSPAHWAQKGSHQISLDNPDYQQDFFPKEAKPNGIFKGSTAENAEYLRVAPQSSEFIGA
Assay [7] addresses T4, Ephrin type-A receptor 1 (Homo sapiens) (UniProt P21709).
T4 sequence (whole entry): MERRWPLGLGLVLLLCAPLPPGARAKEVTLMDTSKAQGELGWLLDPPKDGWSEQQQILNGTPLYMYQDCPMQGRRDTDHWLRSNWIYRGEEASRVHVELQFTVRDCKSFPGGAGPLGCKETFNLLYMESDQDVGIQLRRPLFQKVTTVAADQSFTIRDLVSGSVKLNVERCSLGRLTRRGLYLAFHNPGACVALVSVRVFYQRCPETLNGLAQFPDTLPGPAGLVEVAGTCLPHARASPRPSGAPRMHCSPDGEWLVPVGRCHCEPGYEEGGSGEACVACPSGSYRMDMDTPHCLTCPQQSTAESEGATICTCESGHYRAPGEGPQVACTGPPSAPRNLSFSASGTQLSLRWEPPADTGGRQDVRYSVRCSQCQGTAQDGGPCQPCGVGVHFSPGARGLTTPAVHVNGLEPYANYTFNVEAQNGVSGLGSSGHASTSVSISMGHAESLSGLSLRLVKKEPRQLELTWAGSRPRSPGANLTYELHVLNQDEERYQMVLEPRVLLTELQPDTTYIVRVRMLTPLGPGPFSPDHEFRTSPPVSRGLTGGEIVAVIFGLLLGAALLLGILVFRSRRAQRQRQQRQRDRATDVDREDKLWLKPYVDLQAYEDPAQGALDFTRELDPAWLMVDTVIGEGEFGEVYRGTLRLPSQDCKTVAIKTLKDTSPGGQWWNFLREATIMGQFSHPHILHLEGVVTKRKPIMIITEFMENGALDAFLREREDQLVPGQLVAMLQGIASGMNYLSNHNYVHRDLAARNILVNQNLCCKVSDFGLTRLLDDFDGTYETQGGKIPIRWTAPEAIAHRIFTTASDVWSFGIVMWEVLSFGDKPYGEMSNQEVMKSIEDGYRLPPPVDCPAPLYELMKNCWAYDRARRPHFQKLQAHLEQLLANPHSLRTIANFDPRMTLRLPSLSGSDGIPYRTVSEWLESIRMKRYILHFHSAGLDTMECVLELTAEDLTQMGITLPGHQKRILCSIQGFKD
The note with it: at 1 µM.

The target in assay [8] is T4, Ephrin type-A receptor 1 (Homo sapiens). The note with it: at 10 µM.
The target in assay [9] is Death-associated protein kinase 2 (Homo sapiens) (UniProt Q9UIK4). The note with it: at 10 µM.
Chain of Death-associated protein kinase 2 (Homo sapiens) (Q9UIK4 whole entry, looked up): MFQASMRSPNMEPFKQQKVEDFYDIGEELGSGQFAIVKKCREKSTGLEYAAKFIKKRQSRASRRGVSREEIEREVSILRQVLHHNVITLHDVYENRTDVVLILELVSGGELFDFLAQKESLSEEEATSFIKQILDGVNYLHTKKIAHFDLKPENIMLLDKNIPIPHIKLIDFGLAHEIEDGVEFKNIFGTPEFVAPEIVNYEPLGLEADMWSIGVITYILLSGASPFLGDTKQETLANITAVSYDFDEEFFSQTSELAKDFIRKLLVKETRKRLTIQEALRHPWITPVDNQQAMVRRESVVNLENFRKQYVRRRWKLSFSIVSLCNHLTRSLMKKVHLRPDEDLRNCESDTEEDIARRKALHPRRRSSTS
Assay [10] concerns the target T5, Serine/threonine-protein kinase DCLK2 (Homo sapiens) (UniProt Q8N568).
T5 sequence (whole entry): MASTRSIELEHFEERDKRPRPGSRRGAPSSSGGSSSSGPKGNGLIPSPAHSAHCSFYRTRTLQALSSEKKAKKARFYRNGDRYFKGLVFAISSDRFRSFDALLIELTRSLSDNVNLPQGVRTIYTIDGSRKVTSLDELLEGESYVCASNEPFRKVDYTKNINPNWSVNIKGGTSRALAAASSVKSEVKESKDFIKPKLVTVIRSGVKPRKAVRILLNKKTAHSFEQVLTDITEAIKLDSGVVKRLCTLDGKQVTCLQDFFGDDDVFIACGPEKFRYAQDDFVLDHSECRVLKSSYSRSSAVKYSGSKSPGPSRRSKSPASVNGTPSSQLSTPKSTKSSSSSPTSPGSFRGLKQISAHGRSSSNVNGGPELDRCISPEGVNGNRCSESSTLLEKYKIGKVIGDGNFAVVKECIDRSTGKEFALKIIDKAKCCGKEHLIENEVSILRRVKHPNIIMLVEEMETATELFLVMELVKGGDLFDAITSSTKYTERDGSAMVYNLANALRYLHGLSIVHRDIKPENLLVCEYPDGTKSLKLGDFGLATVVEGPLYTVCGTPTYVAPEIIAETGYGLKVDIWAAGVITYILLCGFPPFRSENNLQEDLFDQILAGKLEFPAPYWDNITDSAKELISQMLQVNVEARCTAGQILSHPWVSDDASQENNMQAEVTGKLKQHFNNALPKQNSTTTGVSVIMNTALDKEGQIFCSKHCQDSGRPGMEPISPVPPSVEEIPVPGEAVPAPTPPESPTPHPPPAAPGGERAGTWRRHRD
The note with it: at 1 µM.

The target of assay [11] is T6, Discoidin domain-containing receptor 2 (Homo sapiens) (UniProt Q16832).
T6 sequence (whole entry): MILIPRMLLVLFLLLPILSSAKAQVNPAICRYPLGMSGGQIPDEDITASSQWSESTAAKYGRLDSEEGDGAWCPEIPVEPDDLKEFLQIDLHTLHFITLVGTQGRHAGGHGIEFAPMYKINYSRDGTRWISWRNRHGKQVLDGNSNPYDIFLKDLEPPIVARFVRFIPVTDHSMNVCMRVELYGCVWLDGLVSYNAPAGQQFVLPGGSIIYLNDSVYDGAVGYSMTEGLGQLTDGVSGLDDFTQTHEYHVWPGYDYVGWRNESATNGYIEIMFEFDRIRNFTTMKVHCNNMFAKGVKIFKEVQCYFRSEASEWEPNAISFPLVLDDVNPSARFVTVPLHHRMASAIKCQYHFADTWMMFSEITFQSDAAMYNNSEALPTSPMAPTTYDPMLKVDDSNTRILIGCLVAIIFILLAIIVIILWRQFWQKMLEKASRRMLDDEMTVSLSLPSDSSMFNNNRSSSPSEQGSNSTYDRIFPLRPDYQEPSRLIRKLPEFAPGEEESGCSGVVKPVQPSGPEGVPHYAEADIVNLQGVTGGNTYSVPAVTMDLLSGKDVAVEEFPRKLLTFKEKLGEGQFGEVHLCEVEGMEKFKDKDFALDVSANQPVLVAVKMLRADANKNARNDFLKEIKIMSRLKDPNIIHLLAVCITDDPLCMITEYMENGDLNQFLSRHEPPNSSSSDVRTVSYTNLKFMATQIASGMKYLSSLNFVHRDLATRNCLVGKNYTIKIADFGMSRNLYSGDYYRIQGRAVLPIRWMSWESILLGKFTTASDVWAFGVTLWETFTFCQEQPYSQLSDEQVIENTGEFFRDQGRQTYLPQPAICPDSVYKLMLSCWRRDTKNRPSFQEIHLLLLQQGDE
The note with it: at 10 µM.

Assay [12] concerns the target T2, Serine/threonine-protein kinase 17A (Homo sapiens). The note with it: at 1 µM.
Assay [13] concerns the target T5, Serine/threonine-protein kinase DCLK2 (Homo sapiens). The note with it: at 10 µM.

In general, residual activity refers to the signal under treatment as a percentage of the control signal. Turning to `Nc1nccc(-c2c(-c3ccc(F)cc3)ncn2C2CCNCC2)n1`, the residual activity was found to be 129% in [1]; 83% in assay [2]; 21% in assay [3]; 83% in assay [4]; 40% in assay [5]; 84% in assay [6]. The residual activity in assay [7] came to 119%; in assay [8], 45%.
`O=C(Nc1ccc(Cl)cc1)c1ccccc1NCc1ccncc1`: the residual activity in assay [9] was found to be 119%; in assay [10], 74%; in assay [11], 36%; in assay [12] it was 99%; in assay [3] it was 99%.
For the compound `O=C1Cc2c([nH]c3ccc([N+](=O)[O-])cc23)-c2ccccc2N1`, the residual activity came to 10% in assay [12]; 7% in [3]; 54% in assay [4]; 71% in assay [5]; 109% in assay [7]; 103% in [8].
With `COc1ccc(-c2cnc3c(-c4ccsc4)cnn3c2)cc1`, the residual activity came to 84% in assay [10]; 100% in [13]; 145% in assay [1]; 129% in assay [2]; 95% in [12]; 98% in assay [3]. Further, the residual activity in assay [4] amounted to 100%; in assay [5], 94%.
